This note sets out measurements from PubChem BioAssay (NCI).

A short description of this assay: NCI Yeast Anticancer Drug Screen. Data for the mlh1 strain (AID 171).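 Further: 0% = growth of vehicle-treated control cultures of the same strain.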 The settings on record: S. cerevisiae mlh1 strain growth inhibition, hits give high values. How it is done:
Growth inhibition of yeast strains with defined genetic alterations is measured as a screen for potential anti-cancer activity. Selected strains with alterations in DNA damage repair or cell cycle control were exposed to compounds and growth inhibition was measured relative to vehicle treated controls. The strain used in this assay is mlh1

About 79,000 compounds went through this panel and 15% of them were active in at least one assay; those are over-represented in the sample as a whole. Active and inactive are the calls of the source. No stated cut-off is given here; in the data, active means growth inhibition above about 70%; inactive means the rest.

Take `C[C@@H]1C[C@H]2[C@@H]3CCC4=CC(=O)C=C[C@]4(C)[C@@]3(Cl)[C@@H](Cl)C[C@]2(C)[C@@]1(O)C(=O)COP(=O)(O)O`: the growth inhibition is, setting by setting: (at 1.2 µM) 2% (inactive); (at 3.7 µM) 3% (inactive); (at 11.0 µM) 0% (inactive); (at 33.0 µM) 8% (inactive); (at 100.0 µM) 12% (inactive).

For the compound `N#CC(C(=O)Nc1ccccc1)C1=C(Cl)C(=O)c2ccccc2C1=O` (stereo not given), the growth inhibition is -3% (inactive) (at 1.2 µM); 41% (inactive) (at 3.7 µM); 98% (active) (at 11.0 µM); 97% (active) (at 33.0 µM); 97% (active) (at 100.0 µM).

Turning to `O=C(c1ccc(Cl)cc1Cl)C(Cl)Cl`, the growth inhibition reads like this: (at 1.2 µM) -10% (inactive); (at 3.7 µM) 3% (inactive); (at 11.0 µM) 20% (inactive); (at 33.0 µM) 83% (active); (at 100.0 µM) 99% (active).

In the case of `Cn1c(=O)c2ccccc2c2ccccc21`, the growth inhibition is 8% (inactive) (at 1.2 µM); -5% (inactive) (at 3.7 µM); 4% (inactive) (at 11.0 µM); 46% (inactive) (at 33.0 µM); 59% (inactive) (at 100.0 µM).

For `Cc1nc(-[n+]2nc(-c3ccncc3)nn2-c2ccccc2)sc1C`, the growth inhibition (at 1.2 µM) is -2% (inactive); the growth inhibition (at 3.7 µM) is -5% (inactive); the growth inhibition (at 11.0 µM) is 7% (inactive); the growth inhibition (at 33.0 µM) is 58% (inactive); the growth inhibition (at 100.0 µM) is 72% (active).

Turning to `CCCCN(CCCC)CCSc1ccc(Cl)cc1`, the growth inhibition is -14% (inactive) (at 1.2 µM); -11% (inactive) (at 3.7 µM); -9% (inactive) (at 11.0 µM); 17% (inactive) (at 33.0 µM); 91% (active) (at 100.0 µM).

`Cc1nn(-c2cc(Cl)ccc2[N+](=O)[O-])c(C)c1Cl`: the growth inhibition (at 1.2 µM) is 0% (inactive); the growth inhibition (at 3.7 µM) is 2% (inactive); the growth inhibition (at 11.0 µM) is 3% (inactive); the growth inhibition (at 33.0 µM) was 1% (inactive); the growth inhibition (at 100.0 µM) was 3% (inactive).

As for `N#CN1C2CCC1CC(=O)C2`, the growth inhibition (at 1.2 µM) was -19% (inactive); the growth inhibition (at 3.7 µM) is -11% (inactive); the growth inhibition (at 11.0 µM) was -13% (inactive); the growth inhibition (at 33.0 µM) is -16% (inactive); the growth inhibition (at 100.0 µM) was -21% (inactive).
